Source: PubChem
The sample as a whole holds a higher share of hits than the screen did.
Sfp PPTase inh = blocks B. subtilis Sfp PPTase activity; Potency, µM, actives largely listed as inhibitors; Biochemical Sfp PPTase activity, qHTS; hit rate 3.5% among 310,000; Q9F4F7;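 also: the enzyme is Sfp with the accession as filed and its product quenches rhodamine fluorescence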
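Fluorescence-quenching assay: 15 nM Sfp-PPTase preincubated 15 min at room temperature with compound, then 5 uM rhodamine-CoA and 12.5 uM BHQ-2-labelled YbbR peptide added. Fluorescence (ex 525/em 598 nm) read at start and after 30 min; difference gives rate.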
Glioma ERSR ind = induces the endoplasmic reticulum stress response in human glioma cells | U87-MG GRP78 promoter luciferase reporter, 16 h | Potency, µM, actives largely listed as activators | hit rate 0.02% among 420,000 | AID 602332; also: series mostly up to about 76 µM; nearly all actives have a fitted effect of over 35% in size
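ERSR induction read as luciferase luminescence (Bright-Glo, 10 min at room temperature) in stably transfected human U87-MG glioma cells exposed to compounds for 16 h, using GRP78 as sensor.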
G9a block = inhibitors of human histone lysine methyltransferase G9a; Potency, µM (highest dose often 102 µM), actives largely listed as inhibitors; Q96KQ7; hit rate 8.8% among 350,000; G9a H3K9 monomethylation, AlphaScreen, 2 h; also: nearly all actives have a fitted effect of over 75% in size
Target sequence (Q96KQ7 913-1193 limits assumed): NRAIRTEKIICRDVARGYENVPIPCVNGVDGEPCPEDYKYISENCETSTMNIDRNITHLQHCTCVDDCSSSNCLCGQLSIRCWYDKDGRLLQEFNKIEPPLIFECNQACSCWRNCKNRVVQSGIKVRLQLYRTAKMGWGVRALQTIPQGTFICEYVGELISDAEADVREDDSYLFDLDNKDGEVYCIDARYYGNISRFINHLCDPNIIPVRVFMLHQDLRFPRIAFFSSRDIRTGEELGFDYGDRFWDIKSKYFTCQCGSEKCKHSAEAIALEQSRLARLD
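Methyltransferase reactions run at room temperature for 2 h (20 nM enzyme, 500 nM biotin-H3K9 peptide, 20 uM SAM) after a 15 min compound preincubation; product detected by AlphaScreen beads and anti-H3K9me1 antibody.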
12-LOX inh = inhibitors of human 12S-lipoxygenase ALOX12; P18054; purified 12hLO, xylenol orange hydroperoxide absorbance; Potency, µM (top dose mostly 108 µM), usual class: inhibitors; hit rate 1.1% among 580,000; AID 1671190
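Purified human 12hLO at 150 nM in 25 mM Hepes, 0.01% Triton X-100, pH 7.0, preincubated 15 min at room temperature with compound. Reaction started with 40 uM arachidonic acid, 30 min at room temperature. Hydroperoxide measured by Fe-xylenol orange, 573/405 nm absorbance ratio.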
VDR inhibitor = blocks the human vitamin D receptor | P11473 | VDR-SRC2-3 peptide fluorescence polarization, 2 h | Potency, µM, most hits filed as inhibitors | hit rate 0.93% among 400,000
Target sequence (P11473 whole entry, looked up): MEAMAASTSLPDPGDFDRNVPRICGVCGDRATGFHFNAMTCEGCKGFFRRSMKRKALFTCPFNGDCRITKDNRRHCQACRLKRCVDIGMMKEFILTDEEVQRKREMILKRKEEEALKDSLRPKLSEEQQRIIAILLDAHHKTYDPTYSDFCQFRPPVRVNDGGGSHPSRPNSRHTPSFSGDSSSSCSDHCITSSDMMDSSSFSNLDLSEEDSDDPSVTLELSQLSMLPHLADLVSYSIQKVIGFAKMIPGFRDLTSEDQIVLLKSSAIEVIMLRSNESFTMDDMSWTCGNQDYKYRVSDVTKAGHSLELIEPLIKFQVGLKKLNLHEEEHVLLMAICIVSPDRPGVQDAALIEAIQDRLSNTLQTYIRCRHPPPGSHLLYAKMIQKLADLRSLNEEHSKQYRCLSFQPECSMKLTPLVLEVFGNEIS
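Fluorescence polarization assay of small-molecule disruption of VDR binding to coregulator peptide SRC2-3. Compounds and controls pin-transferred, then read after 2 h incubation at ambient room temperature.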
Large screens that a line does not name were inactive; ! = a repeat was not active. Calls follow the shape of the dose curve; as a rule, active = well fitted curve in the direction sought with a large enough effect; inconclusive = small, poorly fitted or top-dose-only effect, or another doubt; inactive = no such curve, though single readings can be large; an effect the other way counts as inactive or inconclusive.

O=C1CC(c2ccccc2)N(C(=O)C2CC2)CCCN(C(=O)c2ccsc2)CCN1 (stereo unspecified)	none (no result: Sfp PPTase inh, Glioma ERSR ind, G9a block, VDR inhibitor)
O=C(O)c1cc2n(n1)CCN(Cc1ccccc1Cl)C2=O	G9a block 50µM
COc1ccc(S(=O)(=O)Oc2ccc3ccccc3c2)cc1	none
O=C(c1ccc(Cn2c(=S)[nH]c3ccc(N4CCOCC4)cc3c2=O)cc1)N1CCN(c2ccc(F)cc2)CC1	none
COc1ccc(-c2cnc(C)o2)cc1S(=O)(=O)Nc1ccc(C)c(F)c1	12-LOX inh 50µM! (no result: Sfp PPTase inh)
O=C(Nc1nnc(SCc2ccccc2)s1)C1=COCCO1	none (no result: Sfp PPTase inh)
Cc1sc2nc(CN3CCOCC3)nc(N(C)CC(=O)Nc3cccc4ccccc34)c2c1C	none (no result: Sfp PPTase inh, Glioma ERSR ind, G9a block, VDR inhibitor)
N#Cc1ccccc1CSc1ccc(-c2nc3ccccc3[nH]2)cn1	Sfp PPTase inh 4.5µM, G9a block inconclusive
CC(C)(C)CN1CCNc2cc(Nc3ccccc3)ncc2C1	none (no result: Sfp PPTase inh, Glioma ERSR ind, G9a block, VDR inhibitor)
COc1ccc(C(=O)N/N=C/c2ccc(OC)c(COc3ccccc3)c2)cc1	none
O=c1[nH][nH]c(-c2ccccc2O)c1C(C[N+](=O)[O-])c1ccc(Cl)cc1Cl (stereo unspecified)	12-LOX inh inconclusive
Cc1ccc(-c2csc(C(O)(c3ccccc3)C(F)(F)F)n2)cc1C (stereo unspecified)	12-LOX inh inconclusive (no result: Sfp PPTase inh, G9a block, VDR inhibitor)
CCOC(=O)c1ccc(N2C(=O)c3n[nH]c(-c4ccco4)c3C2c2cccc(F)c2)cc1 (stereo unspecified)	G9a block inconclusive (no result: Sfp PPTase inh)
CC(=O)NCCNc1nc(NC(C)C)nc2cc(-c3ccccc3)sc12	12-LOX inh inconclusive (no result: Sfp PPTase inh, G9a block, VDR inhibitor)
[O-]/C(=C(\C(=S)Nc1ccc(SC(F)F)cc1)[n+]1ccccc1)c1cc(Cl)ccc1Cl	G9a block 35µM, 12-LOX inh inconclusive
Cc1[nH]n(-c2ccc([N+](=O)[O-])cc2)c(=O)c1C=NCCc1c(C)[nH]c2ccccc12	Sfp PPTase inh 79µM
C/C(CC(=O)Nc1cccc(Cl)c1Cl)=N\NC(=O)c1ccccc1C	Sfp PPTase inh inconclusive, G9a block 20µM
O=C(NC1CCCCC1)C(c1ccc(-c2ccccc2)cc1)n1c(=O)c(-c2ccco2)nc2ccccc21 (stereo unspecified)	12-LOX inh 44.7µM (no result: Sfp PPTase inh, Glioma ERSR ind, G9a block, VDR inhibitor)
CC(=O)Nc1ccc(-c2nnc(SCc3ccc(C)cc3)n2C)cc1	G9a block 5µM, 12-LOX inh inconclusive
CCOC(=O)C(NC(=O)c1ccc(C)cc1)C(=O)OCC	none (no result: Sfp PPTase inh, Glioma ERSR ind, G9a block, VDR inhibitor)
O=C1CSC(=S)N1/N=C/c1cc(Br)c(O)c(Br)c1	Sfp PPTase inh inconclusive, G9a block 40µM, VDR inhibitor inconclusive (no result: 12-LOX inh)
Cn1nnc(NC(=S)NC(=O)c2cccs2)n1	G9a block 0.79µM, 12-LOX inh inconclusive
CSc1ccccc1NC(=O)CC(C)C	none (no result: Sfp PPTase inh, Glioma ERSR ind, G9a block, VDR inhibitor)
COCCNc1ncccc1-c1noc([C@@H]2CCCN2Cc2ccco2)n1	none (no result: Sfp PPTase inh, Glioma ERSR ind, G9a block, VDR inhibitor)
CN(C(=S)NC(=O)Cc1ccccc1)c1ccccc1	Sfp PPTase inh 18µM, 12-LOX inh inconclusive (no result: G9a block)
Cc1ccc(-c2ccc(C(N)=O)o2)cc1	none (no result: Sfp PPTase inh, Glioma ERSR ind, G9a block, VDR inhibitor)
Cc1ccc2nc(SCC(=O)c3ccc(O)cc3O)[nH]c2c1	Sfp PPTase inh 50µM (no result: G9a block)
C=CCN(Cc1cccs1)C(=O)c1cccs1	none (no result: Sfp PPTase inh, Glioma ERSR ind, G9a block, VDR inhibitor)
COc1ccc(NC(=O)N2CCN(c3ccc(Cl)cc3)CC2)cc1OC	none (no result: Sfp PPTase inh, Glioma ERSR ind, G9a block, VDR inhibitor)
CCCCCCCNC(=O)CCC(=O)NCCC(C)C	none (no result: Sfp PPTase inh, Glioma ERSR ind, G9a block, VDR inhibitor)
COc1ccc(NC(=O)N2CCC3(CC2)CC(N(C(C)=O)C2CC2)CCO3)cc1 (stereo unspecified)	none (no result: Sfp PPTase inh, Glioma ERSR ind, G9a block, VDR inhibitor)
Cc1ccc2nc(CSc3nc(C)ccc3C#N)[nH]c2c1	G9a block 2.8µM, 12-LOX inh inconclusive
CCOc1ccccc1Oc1coc2cc(OCC(=O)NCC3CCC(C(=O)O)CC3)ccc2c1=O (stereo unspecified)	none (no result: Sfp PPTase inh, Glioma ERSR ind, G9a block, VDR inhibitor)
C=CCS(=O)(=O)c1ccc(Br)c2ccccc12	none (no result: Sfp PPTase inh, Glioma ERSR ind, G9a block, VDR inhibitor)
Cc1sc2nc3ccc(N4CCCC4)nn3c(=O)c2c1C	Sfp PPTase inh 25µM, G9a block 35µM
Cc1ccc(C(=O)COC(=O)COc2ccccc2[N+](=O)[O-])s1	12-LOX inh inconclusive (no result: Sfp PPTase inh)
CC(=O)c1sc2nsc(SCCN3CCCC3)c2c1N	Sfp PPTase inh 40µM
O=C(CN1CCCCC1)NC1CC(=O)N(Cc2cccc3ccccc23)C1 (stereo unspecified)	none (no result: Sfp PPTase inh, Glioma ERSR ind, G9a block, VDR inhibitor)
CCCCn1c(N)c(N(CC(C)C)C(=O)CSc2nn(-c3ccc(F)cc3)c(=S)s2)c(=O)[nH]c1=O	none (no result: Sfp PPTase inh, G9a block)
CC(C)N1CSC(=S)N(Cc2ccccc2)C1	G9a block 32µM, VDR inhibitor 79µM
COc1ccc(C)cc1S(=O)(=O)[C@H]1CS(=O)(=O)C[C@@H]1NCc1ccccn1	none (no result: Sfp PPTase inh, Glioma ERSR ind, G9a block, VDR inhibitor)
Cc1ccc(N2CC(C(=O)Nc3nc4ccc(S(C)(=O)=O)cc4s3)CC2=O)cc1 (stereo unspecified)	Sfp PPTase inh 44.7µM (no result: G9a block)
COc1cc(/C=C/c2ccc3cccc(O)c3n2)cc(OC)c1OC	12-LOX inh inconclusive
O=C1N=C(N2C=CC(=C3C=CNC=C3)C=C2)/C(=C/N=NC(=O)c2ccccc2O)S1	G9a block 71µM
Cc1ccc(S(=O)(=O)Nc2c(C)nc3nc(C)[nH]n3c2=O)cc1	G9a block 79µM
O=C(c1ccccc1-c1ncc(-c2ccc(F)cc2)o1)N1CCCC1	none (no result: Sfp PPTase inh, Glioma ERSR ind, G9a block, VDR inhibitor)
N#Cc1nc(Cc2cccc3ccccc23)oc1NCCCN1CCOCC1	G9a block 50.1µM
CC(C)c1ccc(CNC(=O)c2ccc(Cn3ccn4nc5c(c4c3=O)CCCC5)cc2)cc1	none (no result: Sfp PPTase inh, Glioma ERSR ind, G9a block, VDR inhibitor)
O=C(NC(=S)N1CCOCC1)c1ccccc1Cl	12-LOX inh 1.26µM (no result: G9a block)
COc1ccc(C)cc1-n1c(=O)c2ccccc2c2ccccc2c1=O	G9a block 18µM
Cc1ccc(NC(=S)NCC2CCCO2)cc1C (stereo unspecified)	12-LOX inh inconclusive
CCN(CC)CCC(=O)N1c2ccccc2Sc2ccc(Cl)cc21	12-LOX inh inconclusive, VDR inhibitor 50µM!
CC(C)Oc1cccc2c1c(NC(=O)C1CCN(C)C1)nn2Cc1ccccc1 (stereo unspecified)	none (no result: Sfp PPTase inh, Glioma ERSR ind, G9a block, VDR inhibitor)
O=C1/C(=C\c2ccncc2)CCc2ccccc21	VDR inhibitor 79µM (no result: Sfp PPTase inh)
